# PubChem BioAssay AID1224903 (Bradner/Qi Labs at DFCI, 2016)
# Where “and” joins values, the source holds several entries; their conditions need not be identical. Equal values may be shown once. Among all 66,000 compounds or so, about 720 (1.1%) were called active. No stated cut-off is given here; in the data, active means normalised signal below about 0.5; inactive means the rest, inconclusive results apart. Shown is part of a subset that was picked to be rich in actives.
# Target: Chromobox protein homolog 7 (Homo sapiens) (UniProt O95931)
# Sequence (O95931 whole entry, looked up): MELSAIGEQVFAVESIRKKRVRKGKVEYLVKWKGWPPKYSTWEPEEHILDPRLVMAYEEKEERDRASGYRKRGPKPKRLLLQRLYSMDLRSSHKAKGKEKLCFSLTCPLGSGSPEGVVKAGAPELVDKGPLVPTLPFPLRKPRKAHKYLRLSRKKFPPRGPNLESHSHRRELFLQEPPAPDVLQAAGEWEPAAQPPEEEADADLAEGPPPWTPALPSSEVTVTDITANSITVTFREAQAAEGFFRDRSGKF
# Assay: blockers of CBX7 binding to H3K27me3 peptide – biochemical, AlphaScreen, primary screen (AID 1224903)
# Conditions: AlphaScreen His6-CBX7 / biotin-H3K27me3 peptide binding, stronger effect = lower value; z-score: measured here: z-score of CBX7 signal
SMILES,normalised signal (fraction of DMSO),z-score
COc1ccc(Cl)cc1NC(=O)C1c2cc(OC)c(OC)cc2C(=O)N(C)C1c1ccccc1F (stereo unspecified),1.06 (inactive),1.16
COc1ccc(Nc2cc(C(=O)NC3CC3)c3ccccc3n2)c(OC)c1,0.865 (inactive),-2.17
COc1cccc(-n2ccnc2SCC(=O)Nc2ccc(Br)cc2)c1,0.458 (active),-0.719
CCOC(=O)c1cc(-c2ccccc2)n(-c2cccc(C(=O)Nc3nccs3)c2)c1C,0.944 (inactive),-1.01
O=C(CCCN1C(=O)CSc2ncccc21)NC1CCN(Cc2ccccc2)CC1,1.02 (inactive),0.27
CCN1CCN(CCCNC(=O)c2ccc3c(c2)N(Cc2ccc(F)cc2)CCS3)CC1,0.904 (inactive),-4.6
COc1ccc(CNc2nc(-c3ccccc3)cc(C(F)(F)F)n2)cc1,1.28 (inactive),3.06
CCNc1cc(Nc2ccccc2)c2c3c(onc13)-c1ccccc1C2=O,0.816 (inactive),-3.56
CCOc1ccc(-n2ccnc2SCC(=O)Nc2ccccc2F)cc1,0.617 (inactive),-0.508
COc1ccc(NC2CC(=O)N(Cc3ccccc3)C2=O)cc1 (stereo unspecified),1.18 (inactive),0.412
Cc1ccc(Cn2nnc3c(=O)n(Cc4c(F)cccc4Cl)cnc32)cc1,0.864 (inactive),-2.23
CCC(CO)NCC(O)COCc1ccc(Cl)cc1 (stereo unspecified),1.05 (inactive),0.823
O=C(Nc1ccccc1F)c1cc2c(s1)-c1ccccc1OC2,1.53 (inactive),15.1
CC1CCN(c2nc3ccc(C(=O)NCCCN4C(C)CCCC4C)cc3s2)CC1 (stereo unspecified),1.41 (inactive),3.88
COc1cccc(Nc2nc(-c3ccc(Cl)cc3)cs2)c1,0.908 (inactive) and 0.897 (inactive),-1.58 and -2.88
Cc1sc2ncnc(NCC3(c4ccccc4)CCCC3)c2c1C,1.08 (inactive),1.89
O=C(CN1C(=O)COc2ccccc21)NCCN1CCc2ccccc2C1,1.06 (inactive),1.85
CCN1CCCC1CNC(=O)c1ccc2c(c1)N(Cc1ccccc1)CCS2 (stereo unspecified),0.92 (inactive),-0.106
CN(CCCNC(=O)c1cc(-c2ccncc2)nc2ccccc12)C1CCCCC1,1.17 (inactive),1.9
COCCN(CCOC)S(=O)(=O)c1ccc(C(=O)Nc2nnc(-c3cccs3)o2)cc1,0.698 (inactive),-6.83
Cc1ccc(C(=O)CN2C3=NCCN3c3ccccc32)cc1,0.994 (inactive),-0.186
Cc1ccc(Cl)cc1N1CCN(C(=O)Cn2ncc3c2-c2ccccc2OC3)CC1,0.728 (inactive),-7.81
Cc1ccc2c(c1)N(C(C)C(=O)NCc1ccc(F)cc1Cl)C(=O)CO2 (stereo unspecified),0.512 (inactive),-8.83
COc1cc(Cl)c(C)cc1NC(=O)c1n[nH]c(=O)c2ccccc12,1.01 (inactive),0.38
CCCCn1c(C2CC(=O)N(c3ccc(CC)cc3)C2)nc2ccccc21 (stereo unspecified),0.96 (inactive),-0.9
Cc1ccc(CNc2oc(-c3ccc(F)cc3)nc2C#N)cc1,0.934 (inactive),-2.3
Cc1cccc(C)c1Nc1c(-c2ccccn2)nc2sccn12,0.5 (active),-5.94

SMILES,normalised signal (fraction of DMSO),z-score
COc1ccc(CNC(=O)C2CCN(S(=O)(=O)c3c(C)noc3C)CC2)cc1,1.02 (inactive),0.788
O=C(Nc1ccccc1Cl)C1CCN(C(=O)c2cnn(-c3ccccc3)c2-n2cccc2)CC1,1.04 (inactive),1.69
CC(=O)N1CCC(N(C(=O)Nc2ccc(Cl)cc2)C2CCCCCC2)CC1,1.02 (inactive),0.287
O=C(c1ccc(NC2=NC3CS(=O)(=O)CC3S2)cc1)N1CCN(C2CCCCC2)CC1 (stereo unspecified),1.05 (inactive),1.03
CC1CCCCC1NS(=O)(=O)c1ccc2c(c1)CCN2C(=O)C1CCC1 (stereo unspecified),0.937 (inactive),-2.14
Cc1ccn2c(NC3CCCCC3)c(-c3cccs3)nc2c1,0.819 (inactive),-1.46
COc1ccc(CCNC(=O)c2cn(-c3ccc(Cl)cc3)c(=O)c3ccccc23)cc1OC,1.03 (inactive),0.92
COc1ccc(-n2c3c(cc(C(=O)NC(C)(C)C)c2=O)C(=O)CC(C)(C)C3)cc1,1.06 (inactive),0.667
CCCCNC(=O)CN1C(=O)COc2ccccc21,0.475 (active),-4.69
CCCCCCNC(=O)c1c[nH]c2ccc(S(=O)(=O)N(CC)c3cccc(C)c3)cc2c1=O,1.08 (inactive),1.26
CCC(C)NC(=O)c1sc2ncn(CC(=O)Nc3ccccc3OC)c(=O)c2c1C (stereo unspecified),1.07 (inactive),0.734
CCOc1ccc(C(=O)Nc2c3c(nn2-c2cccc(C)c2C)CSC3)cc1,1.01 (inactive),0.119
Cc1ccc(C)c(CN2C(=O)CSc3ccc(C(=O)NCCCN4CCCCCC4)cc32)c1,0.98 (inactive),-0.433
O=C(Nc1ccc(-c2nc3ccccc3o2)c(O)c1)c1ncn[nH]1,0.308 (active),-19.7
COc1ccc(CCNC(=O)CCc2c(C)nc3c(c(C)nn3-c3ccc(C)cc3)c2C)cc1OC,1.07 (inactive),1.56
COCCCNC(=O)c1c[nH]c2ccc(S(=O)(=O)N(C)c3cccc(C)c3)cc2c1=O,1.02 (inactive),0.264
COc1ccc(CCNC(=O)c2cccc3c2C(=O)N(Cc2cccnc2)C3)cc1OC,1.02 (inactive),0.0167
CCOc1ccc2nc(NC(=O)c3ccc(OC)cc3)sc2c1,1.05 (inactive),1.46
COc1cccc(-n2ccnc2SCC(=O)Nc2ccc(OC(F)(F)F)cc2)c1,0.995 (inactive),-0.0932
Cc1ccc(C(C)C)cc1OCC(O)Cn1cnc2ccccc21 (stereo unspecified),0.815 (inactive),-2.55
Cc1ccc(-c2nc(Nc3cccc(C(F)(F)F)c3)c3ccccc3n2)cc1,1.08 (inactive),1.39
CCOC(=O)c1cnc2c(C)cc(C)cc2c1Nc1ccccc1CC,1.15 (inactive),1.45
CCCCc1ccc(NC(=O)CSc2nccn2-c2cccc(C)c2C)cc1,0.742 (inactive),-0.258
CCN(C(=O)Cc1nc(N)n[nH]1)C1(C(=O)Nc2ccc(C)cc2)CCCCC1,0.791 (inactive),-3.79
CN(C)S(=O)(=O)c1ccc(C(=O)Nc2nnc(-c3ccccc3Cl)o2)cc1,0.145 (active),-14.4
CCCNC(=O)c1nn2c(C(F)(F)F)cc(-c3ccco3)nc2c1Br,1.09 (inactive),2.47
